Source: PubChem BioAssay (NCATS)
Values joined by “and” are separate entries in the source; they are usually repeats but may differ in a detail not shown here. Equal values may be shown once. Records with an inconclusive call do not appear. Where a call stands in place of a potency, no number is given. Some compounds were tested as several samples or in several runs, with calls that do not always agree. Active and inactive are the calls of the source. Unless noted, the call rests on the fitted dose curve; in most records, active means well fitted curve in the direction sought with a large enough effect; inconclusive means small, poorly fitted or top-dose-only effect, or another doubt; inactive means no such curve, though single readings can be large; an effect the other way counts as inactive or inconclusive.

Assays:
[1] = target: Calcium and integrin-binding protein 1 (Homo sapiens) (UniProt Q99828); assay: Primary qHTS for Identification of Calcium Integrin Binding Protein 1 (CIB1) Competitor (AID 1508620);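 further: GST tagged CIB1 binding a fluorescein labelled alphaIIb integrin peptide tracer; top concentration of the series differs between compounds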
Sequence of Calcium and integrin-binding protein 1 (Homo sapiens) (Q99828 whole entry, looked up): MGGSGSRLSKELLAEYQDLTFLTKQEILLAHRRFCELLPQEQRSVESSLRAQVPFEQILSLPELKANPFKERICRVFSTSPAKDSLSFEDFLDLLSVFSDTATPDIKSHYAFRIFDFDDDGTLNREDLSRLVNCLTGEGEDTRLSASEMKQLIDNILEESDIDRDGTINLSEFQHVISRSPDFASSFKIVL
Summary of the method: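 Fluorescence polarization competition: GST-tagged CIB1 (1 uM final) preincubated with compound 15 min at room temperature, then FITC-labelled alphaIIb peptide (100 nM final) added. After 15 min at room temperature, polarization read at Ex 480/Em 540.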

[2] = target: Cytochrome P450 2D6 (Homo sapiens) (UniProt P10635); assay: Cytochrome P450 family 2 subfamily D member 6 (CYP2D6) small molecule antagonists: luciferase biochemical (cell-free) qHTS assay (AID 1645840; active means well fitted curve in the direction sought with a large enough effect in the repeat runs; an effect the other way counts as inactive or inconclusive; further: nearly all actives have a fitted effect of over 55% in size; further: potency means the concentration at half of the fitted maximal effect)
Sequence of Cytochrome P450 2D6 (Homo sapiens) (P10635 whole entry, looked up): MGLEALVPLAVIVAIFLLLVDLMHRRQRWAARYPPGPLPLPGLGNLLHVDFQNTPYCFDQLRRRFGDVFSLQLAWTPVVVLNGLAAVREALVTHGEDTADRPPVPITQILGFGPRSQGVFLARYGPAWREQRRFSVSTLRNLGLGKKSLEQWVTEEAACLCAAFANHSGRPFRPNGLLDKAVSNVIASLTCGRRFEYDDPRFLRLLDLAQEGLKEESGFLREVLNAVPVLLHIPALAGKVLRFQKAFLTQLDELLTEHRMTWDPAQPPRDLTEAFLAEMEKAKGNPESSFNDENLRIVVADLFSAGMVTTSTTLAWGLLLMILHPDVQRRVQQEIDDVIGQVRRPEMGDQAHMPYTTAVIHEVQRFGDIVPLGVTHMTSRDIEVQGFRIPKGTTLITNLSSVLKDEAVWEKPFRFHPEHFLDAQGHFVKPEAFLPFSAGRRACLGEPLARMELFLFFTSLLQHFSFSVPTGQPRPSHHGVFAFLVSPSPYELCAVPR
Summary of the method: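 P450-Glo luminescent screen: recombinant CYP2D6 enzyme–proluciferin substrate mix preincubated with compound 10 min at room temperature, then NADPH regeneration added for 1 h at room temperature. Detection reagent added for 20 min; luciferin light read as relative luminescence units.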

[3] = Primary qHTS for inhibitors of nuclear receptor binding SET domain protein 2 (NSD2) in an isogenic RCH-ACV NSD2 p.E1099K mutant (9B) (AID 1645876); further: nearly all actives have a fitted effect of over 70% in size; further: potency means the concentration at half of the fitted maximal effect
[4] = target: Cytochrome P450 2C9 (Homo sapiens) (UniProt P11712); assay: Cytochrome P450 family 2 subfamily C member 9 (CYP2C9) small molecule antagonists: luciferase biochemical (cell-free) qHTS assay (AID 1645842; active means well fitted curve in the direction sought with a large enough effect in the repeat runs; an effect the other way counts as inactive or inconclusive; further: nearly all actives have a fitted effect of over 55% in size; further: potency means the concentration at half of the fitted maximal effect)
Sequence of Cytochrome P450 2C9 (Homo sapiens) (P11712 whole entry, looked up): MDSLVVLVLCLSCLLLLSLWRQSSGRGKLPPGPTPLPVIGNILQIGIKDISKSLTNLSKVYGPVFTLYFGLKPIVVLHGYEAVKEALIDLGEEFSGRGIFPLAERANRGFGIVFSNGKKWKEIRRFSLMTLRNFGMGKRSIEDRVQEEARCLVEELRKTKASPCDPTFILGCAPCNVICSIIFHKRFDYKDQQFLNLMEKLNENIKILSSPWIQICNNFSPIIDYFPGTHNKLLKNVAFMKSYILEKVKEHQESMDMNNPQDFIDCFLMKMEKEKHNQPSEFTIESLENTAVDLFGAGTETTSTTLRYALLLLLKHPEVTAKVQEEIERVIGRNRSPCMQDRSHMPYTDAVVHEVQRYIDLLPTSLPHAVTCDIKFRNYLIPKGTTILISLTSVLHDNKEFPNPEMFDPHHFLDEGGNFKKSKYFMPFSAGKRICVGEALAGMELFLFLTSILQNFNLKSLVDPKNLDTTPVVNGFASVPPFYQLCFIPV
Summary of the method: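 Luminescence, after 20 min with luciferin detection reagent, reflected CYP2C9 turnover during a 1 h NADPH-driven reaction at 37C. Enzyme-substrate mix contained 0.4% bovine serum albumin and was preincubated with compound 10 min at room temperature.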

Structure (SMILES)	Potency [1]	Potency [2]	Potency [3]	Potency [4]
CC(C)[C@@H]1C(=O)N(S(C)(=O)=O)[C@@H]2CCN(C(=O)/C=C/CN3CCCCC3)[C@H]21	inactive	inactive	inactive	
Nc1nc(Nc2ccc(S(N)(=O)=O)cc2)n(C(=S)Nc2c(F)cccc2F)n1	inactive	10.7 µM (active)	inactive	
Cc1cc(C(=O)N2Cc3cnn(C)c3Nc3ccccc32)ccc1CNC(=O)N1CCC[C@H]1C(=S)N1CCCN(C)CC1	inactive	inactive	inactive	
Cc1cc(C)c(CNC(=O)c2cc(-c3ccc(CN4CCOCC4)cc3)cc3c2cnn3C2CCCC2)c(=O)[nH]1	inactive		inactive and 18.6 µM (active)	2.39 µM (active)
CCCCc1ccc(C(=O)Nc2cc(-c3ccc(Cl)cc3)nn2-c2ccc(Cl)cc2)cc1	inactive		inactive	inactive
CN1CCN(Cc2ccc(-c3cnc4[nH]cc(-c5ccc6[nH]ccc6c5)c4c3)cc2)CC1	inactive		1.45 µM (active)	12 µM (active)
CC(=O)NCC(=O)N1C2CCC1c1cc(Nc3ncc(C(F)(F)F)c(NC4CCC4)n3)ccc12 (stereo unspecified)	inactive		0.0728 µM (active)	9.52 µM (active)
O=C1CSc2ccccc2N1Cc1cccc(C(F)(F)F)c1	inactive			inactive
O=C(NCC(O)CO)c1ccncc1Nc1ccc(I)cc1F (stereo unspecified)	inactive			16.9 µM (active)
COc1ccccc1NC(=O)OCC1CCN(C(=O)OC(C)(C)C)CC1	inactive		inactive	inactive
Cc1cc(Nc2ccc(NC(=O)c3ccc(Nc4ccnc5ccccc45)cc3)cc2)nc(N)n1	inactive		1.83 µM (active)	inactive
